About 83,000 compounds went through this panel and 20% of them were active in at least one assay; those are over-represented in the sample as a whole.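 Negative percent growth values reflect cell death: -40 means 40% of the cells present at the start died, and -100 means all died.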 Active and inactive are the calls of the source. The calls were made as follows: active = growth percent below 10; inactive = the rest.
Key:
Assay in all cases: NCI-60 one-dose screen, 48 h (100 = growth as untreated, 0 = no growth, -100 = all killed)
Conditions in all cases: 10 µM unless noted
[1] = test system: NCI-H23 lung
[2] = test system: NCI-H226 lung
[3] = test system: NCI-H322M lung
[4] = test system: HOP-62 NSCLC
[5] = test system: NCI-H460 lung
[6] = test system: HOP-92 NSCLC
[7] = test system: NCI-H522 lung
[8] = test system: A549/ATCC NSCLC
[9] = test system: 786-0 renal
[10] = test system: COLO 205 colon

Measured: growth

NCCN1CCN(c2nc(-c3ccccc3)nc3nc(-c4ccccc4)oc23)CC1
active: [1] -42.7% | [2] -57.6% | [3] -41.4% | [4] 0.341% | [5] -67.7% | [7] -13.1% | [8] -63.7% | [9] -83.3% | [10] -44.7%
inactive: [6] 58.9%

O=C(Nc1cc(F)cc2cccnc12)c1cnc(N2CCOCC2)cn1
inactive: [1] 59.2% | [2] 80.7% | [3] 92% | [4] 87.3% | [5] 98.9% | [6] 83.7% | [7] 15.2% | [8] 95.3% | [9] 65.7% | [10] 18.1%

NS(=O)(=O)c1ccc(Nc2nc(N/N=C/c3ccc([N+](=O)[O-])cc3)nc(Nc3ccccc3)n2)cc1
inactive: [1] 12.2% | [2] 59.6% | [3] 39.5% | [6] 49.1% | [7] 48.3% | [8] 96.9% | [9] 10.4% | [10] 23.1%
active: [4] 9.49% | [5] 1.55%

CCOC(=O)/C(F)=C/C1CC1C1CCCCC1 (stereo not given)
inactive: [1] 97.4% | [2] 104% | [3] 105% | [4] 122% | [5] 104% | [6] 83.1% | [7] 103% | [8] 104% | [9] 102% | [10] 110%

O=C(Nc1ccc(-c2nc(-c3cccc(O)c3)c(-c3ccnc(Br)c3)[nH]2)cc1)c1ccccc1
active: [4] 2.99% | [6] 6.58% | [9] -10.2%
inactive: [1] 10.5% | [2] 51.4% | [3] 37.3% | [5] 11.1% | [7] 11.3% | [8] 25.9% | [10] 21%

C#C[C@]1(O)CC[C@H]2[C@@H]3CC=C4c5sc(-c6cccc(F)c6)nc5CC[C@]4(C)[C@H]3CC[C@@]21C
inactive: [1] 84.2% | [2] 83.5% | [3] 73.8% | [4] 91.4% | [5] 93.5% | [6] 113% | [7] 89.2% | [8] 83.8% | [9] 65.3% | [10] 97.9%

CC(C)N=C(N/C(N)=N/c1nc2ccccc2s1)NC(C)C
inactive: [1] 47.5% | [2] 67.2% | [3] 62.2% | [4] 55.4% | [5] 48.8% | [6] 30.8% | [7] 85.1% | [8] 69.3% | [9] 58.5% | [10] 55.6%

O=c1cc(-c2ccccc2)nc2sc(-c3c[nH]c4ccc(F)cc34)nn12
active: [6] -1.32%
inactive: [1] 73.2% | [2] 41% | [3] 61.2% | [4] 19.1% | [5] 17.2% | [7] 62.6% | [8] 58.7% | [9] 15.8% | [10] 74.7%

CN1CCN(Cc2ccc(NC(=O)c3cncc(C#Cc4cnc5ccc(NC6CCOCC6)nn45)c3)cc2C(F)(F)F)CC1
active: [1] -52.9% | [2] -53.1% | [3] -20% | [4] -0.603% | [5] -81.4% | [6] -29.2% | [7] -68.5% | [8] -14.2% | [9] -88.3% | [10] -90.6%

C/C(=C(/c1ccc(O)cc1)c1ccc(OCCN(C)C)cc1)c1ccc(Cl)cc1
active: [10] -88.7%
inactive: [1] 56.8% | [2] 89.4% | [3] 48% | [4] 67.4% | [5] 15% | [6] 32.5% | [7] 57.8% | [8] 56.4% | [9] 50.2%

O=C1c2c(c3c4cccnc4[nH]c3c3ccc4ccccc4c23)C(=O)N1CCN1CCCCC1
inactive: [1] 29.3% | [2] 64.6% | [3] 69.6% | [4] 36.6% | [5] 12.5% | [6] 70.4% | [7] 63% | [8] 46.8% | [9] 52.6% | [10] 69.4%

COc1ccc(-c2nnc(/N=C3/C(=O)Nc4ccc(Br)cc43)o2)cc1
inactive: [1] 95.5% | [2] 101% | [3] 93.9% | [4] 106% | [5] 101% | [6] 97.1% | [7] 98.6% | [8] 104% | [9] 103% | [10] 105%

CCc1ccc(NC(=O)N[C@@H](Cc2cccc(F)c2)C(=O)N[C@@H]2C(=O)N3CCC[C@H]3C(=O)N3CCCC[C@H]3C(=O)N[C@@H](CO)C(=O)N3C[C@H](C)C[C@H]3C(=O)O[C@H]2C)c(F)c1
inactive: [1] 32.9% | [3] 51.1% | [4] 37.8% | [5] 14.4% | [7] 20.1% | [8] 36.3% | [9] 44.1%
active: [2] -1.86% | [6] 2.76% | [10] -50.4%

Cc1ccc(Nc2ncnc3c2c(C)nn3-c2ccc([N+](=O)[O-])cc2)cc1
active: [2] 8.18%
inactive: [1] 77.3% | [3] 88.5% | [4] 60.3% | [5] 30.7% | [6] 111% | [7] 74.8% | [8] 45.1% | [9] 86.9% | [10] 72.2%

O=C1c2c(c3c4cccnc4[nH]c3c3ccc4ccccc4c23)C(=O)N1CCN1CCNCC1
inactive: [1] 81.6% | [2] 89.4% | [3] 88% | [4] 63.6% | [5] 32.6% | [6] 85.3% | [7] 81.8% | [8] 44% | [9] 52.7% | [10] 81.9%

CC1COc2c(N3CCN(C)CC3)c(F)cc3c(=O)c(C(=O)N/N=C/c4cc[nH]c4)cn1c23 (stereo not given)
inactive: [1] 41.1% | [2] 50% | [3] 65.7% | [4] 38% | [6] 28% | [7] 13.8% | [10] 54.4%
active: [5] 0.46% | [8] -5.87% | [9] 1.52%

CC[C@]12C=CCN3CC[C@]4(C(=C(C(=O)OC)C1)Nc1cc5c(cc14)[C@@H]1[C@H](O5)[C@@H](O)[C@@]4(CC)CC(C(=O)OC)=C5Nc6cc(OC)ccc6[C@@]56CCN1[C@@H]46)[C@@H]32
active: [1] -44.5% | [2] -1.39% | [5] 5.78% | [7] -11.8% | [9] -9.86% | [10] -29.2%
inactive: [3] 15% | [4] 24.1% | [6] 37.1% | [8] 20%

CC(=O)C1=NN(c2ccc(Cl)cc2)C(=O)CN1C
inactive: [1] 94.9% | [2] 105% | [3] 101% | [4] 103% | [5] 108% | [6] 107% | [7] 95.6% | [8] 96.2% | [9] 91.2% | [10] 106%

NS(=O)(=O)c1ccc(Nc2nc(N/N=C/c3ccc(C(F)(F)F)cc3)nc(Nc3ccccc3)n2)cc1
inactive: [1] 52.8% | [2] 36.7% | [3] 52.6% | [4] 38% | [5] 14.6% | [6] 57.4% | [7] 38% | [8] 27.6% | [10] 29.3%
active: [9] -3.55%

CN(C)c1ccc(/C=N/Nc2nc(N/N=C/c3ccc(N(C)C)cc3)nc(N3CCOCC3)n2)cc1
inactive: [1] 99.3% | [2] 93.5% | [3] 100% | [4] 106% | [5] 16.7% | [6] 109% | [7] 98.9% | [8] 74.9% | [9] 84.6% | [10] 108%

NC(=O)c1c(NC(=O)c2cccc(C(F)(F)F)c2F)sc2c1CCC(=O)C2
inactive: [2] 24.8% | [3] 98.6% | [4] 58.4% | [5] 10.9% | [6] 13.8% | [8] 64.8% | [9] 30.2%
active: [1] 4.57% | [7] -11.4% | [10] -9.67%

O=S(=O)(NCCCNc1nccc(-n2cnc3ccccc32)n1)c1ccc(F)cc1
inactive: [1] 70.4% | [2] 64.1% | [3] 99.5% | [4] 82.7% | [5] 79.7% | [6] 87.9% | [7] 68.5% | [8] 88.8% | [9] 97.7% | [10] 86%
